In the library only some 2.4% were active in any assay of this set; here they are far more common.
ANO1 activ = activates or potentiates the mouse TMEM16A chloride channel. HEK293 TMEM16A/YFP-H148Q/I152L, iodide quench fluorescence; hits give low values. B-score at 10 µM. 340,000 compounds, 0.3% hits;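 active = fluorescence-ratio B-score plate-corrected deviation score at least 3 library SD below zero, with starting fluorescence score within 5 deviations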;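 also: channel opened by trigger with iodide after compound preincubation; score built on the fluorescence ratio of max minus min over baseline; more negative score means more quench and so TMEM16A activation or potentiation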
HTR2A ag = activates the mouse 5-HT2A serotonin receptor | P35363 | CHO-K1 mHTR2A beta-arrestin complementation, luminescence; percent of 30 µM serotonin response | activation, % at 7.6 µM | 360,000 compounds, 0.66% hits;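 active = activation above a run cutoff, the mean activation of all tested compounds plus 3 SD, cut at about 14% in these data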
TLR4-MyD88 BLA = TLR4-MyD88 interaction inhibition in cells | O00206+Q99836 | HeLa CL3-4 TLR4/MyD88 BLA complementation, FRET ratio | inhibition, % at 8.4 µM | 200,000 compounds, 0.18% hits; in the data active = inhibition above about 25%
NOD2-RIPK2 inh = inhibitors of human NOD2-RIPK2 interaction; O43353; CHO BLA complementation NOD2-RIPK2, CCF4 ratio; inhibition, % at 4.98 µM; 360,000 compounds, 0.38% hits; AID 624267; in the data active = inhibition above about 21%
TMEM16A inh = mouse TMEM16A channel inhibition, primary screen; HEK293 TMEM16A/YFP iodide influx fluorescence, ionomycin; normalized B-score (activity score, 25-100; higher = stronger inhibition) at 10 µM; 310,000 compounds, 1.2% hits; AID 588511;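 active = ratio plate-corrected score three or more library SD toward inhibition, starting fluorescence score within five deviations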;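 also: score derived from kinetic fluorescence span divided by baseline fluorescence per well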
TLR9-MyD88 inh = TLR9-MyD88 interaction inhibition. Q9NR96+Q99836. CHO BLA complementation TLR9-MyD88, CCF4 FRET ratio. inhibition, % at 4.98 µM. 340,000 compounds, 0.21% hits. AID 504734;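 active = inhibition above the mean over all tested compounds plus 3 SD, cut at about 21% in these data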
TMEM16A reconf = re-confirmation of mouse TMEM16A chloride channel inhibitors; inhibition, % at 10 µM; AID 652189; HEK293 TMEM16A/YFP-H148Q, iodide quench fluorescence; ionomycin added to raise cell calcium; 2,300 compounds, 39% hits; shares compounds with TMEM16A inh;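 active = mean duplicate percent inhibition, scaled so buffer wells are 0 and the reference blocker 100, over three buffer SD above buffer mean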
HEK293 Ca mobil = alters calcium mobilization in TMEM16A HEK293 cells, counter-screen; 2,300 compounds, 2% hits; TMEM16A/YFP HEK293, Fluo4 calcium mobilization; calcium response (% of ionomycin), % at 10 µM; shares compounds with TMEM16A inh;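 active = duplicate-averaged calcium signal over 20% of the ionomycin maximum, relative to buffer baseline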;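 also: each well's signal is peak minus trough fluorescence divided by its pre-addition baseline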
YFP-HEK293 quench = acts in parental YFP-HEK293 cells lacking TMEM16A, counter-screen. YFP ratio F(max-min)/F0 at 10 µM. 2,300 tested, under 10 active. shares compounds with TMEM16A inh. AID 652233. iodide YFP quench, ionomycin;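 active = yellow fluorescent protein signal ratio exceeding the buffer control mean by over 5 SD of those controls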;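 also: ratio is mean of duplicate wells from kinetic YFP trace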
ClC-1 inh = rat ClC-1 inhibition, TMEM16A specificity screen | shares compounds with TMEM16A inh | CHO ClC-1-YFP, iodide influx fluorescence quench; iodide control reads 0, buffer control 100 | ratio percent, % at 10 µM | 2,300 tested, under 10 active | AID 652236;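 active = duplicate-mean ratio percent above the mean of iodide-only control wells, which defines zero, plus 5 of their SD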;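 also: higher percent means stronger block of ClC-1 iodide influx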
Target sequence (P35524 whole entry, looked up): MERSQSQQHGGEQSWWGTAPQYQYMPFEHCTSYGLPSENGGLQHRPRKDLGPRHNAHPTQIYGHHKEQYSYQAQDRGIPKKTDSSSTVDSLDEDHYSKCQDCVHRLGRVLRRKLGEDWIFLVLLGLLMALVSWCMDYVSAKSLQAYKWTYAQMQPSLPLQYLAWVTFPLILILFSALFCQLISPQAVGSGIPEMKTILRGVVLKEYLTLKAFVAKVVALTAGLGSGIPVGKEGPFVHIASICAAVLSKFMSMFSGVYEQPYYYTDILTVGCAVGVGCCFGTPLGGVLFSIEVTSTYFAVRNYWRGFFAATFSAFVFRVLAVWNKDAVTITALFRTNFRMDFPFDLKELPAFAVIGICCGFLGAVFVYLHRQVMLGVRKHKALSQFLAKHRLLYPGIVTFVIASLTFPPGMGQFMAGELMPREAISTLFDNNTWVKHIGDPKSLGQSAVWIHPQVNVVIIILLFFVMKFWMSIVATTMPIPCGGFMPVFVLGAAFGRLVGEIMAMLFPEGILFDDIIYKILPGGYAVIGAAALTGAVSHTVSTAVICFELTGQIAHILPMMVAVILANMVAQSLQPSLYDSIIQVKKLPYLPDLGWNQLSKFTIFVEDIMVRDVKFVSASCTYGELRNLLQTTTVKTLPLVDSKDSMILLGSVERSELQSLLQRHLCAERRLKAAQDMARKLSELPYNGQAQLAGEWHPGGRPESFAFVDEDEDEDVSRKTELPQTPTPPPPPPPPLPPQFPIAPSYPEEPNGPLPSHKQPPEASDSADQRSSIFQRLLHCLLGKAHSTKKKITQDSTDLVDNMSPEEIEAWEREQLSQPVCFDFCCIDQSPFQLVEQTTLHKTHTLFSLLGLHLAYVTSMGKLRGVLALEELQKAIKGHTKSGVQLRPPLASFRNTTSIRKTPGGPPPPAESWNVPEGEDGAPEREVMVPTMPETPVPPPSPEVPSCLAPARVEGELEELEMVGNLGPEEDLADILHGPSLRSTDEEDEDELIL
Large screens that a line does not name were inactive (follow-up assays come after a bar, where shown).

COc1ccc(-c2n[nH]c(C)c2-c2ccc(Cl)cc2)c(O)c1	none
C[C@H]1CN([C@@H](C)CO)C(=O)c2c(c3ccccc3n2C)-c2ccccc2CO[C@H]1CN(C)Cc1cccc(F)c1	none (no result: ANO1 activ, TLR4-MyD88 BLA, TMEM16A inh)
COc1ccccc1OCC(=O)Nc1oc(-c2ccccc2)c(-c2ccccc2)c1C#N	TMEM16A inh 25 | TMEM16A reconf 29% | HEK293 Ca mobil inactive | YFP-HEK293 quench inactive | ClC-1 inh inactive
CCCCn1c(SCc2nc3ccccc3s2)nc2ccccc2c1=O	none
Cc1cc(NS(=O)(=O)c2ccc(NC(=S)NC(=O)c3ccc(F)cc3)cc2)no1	none
O=C(NNC(=S)Nc1ccccc1)c1cc(Br)ccc1Cl	TMEM16A inh 25 (no result: TLR4-MyD88 BLA) | TMEM16A reconf 18% | HEK293 Ca mobil inactive | YFP-HEK293 quench inactive | ClC-1 inh inactive
O=C(CSc1ccc2ccccc2c1)Nc1ccncc1	TMEM16A inh 100 | TMEM16A reconf 18% | HEK293 Ca mobil inactive | YFP-HEK293 quench inactive | ClC-1 inh inactive
Cc1nn(-c2ccccc2)nc1C(=O)Nc1nnc(C(F)(F)F)s1	TMEM16A inh 100 (no result: TLR4-MyD88 BLA) | TMEM16A reconf 28.5% | HEK293 Ca mobil inactive | YFP-HEK293 quench inactive | ClC-1 inh inactive
COc1ccc(OC)c2c1sc(=NC(=O)c1cccc(N3C(=O)CCC3=O)c1)n2C	none
Cc1ccc(S(=O)(=O)N2CCN(c3ccnc4cc(Cl)ccc34)CC2)cc1	TMEM16A inh 100 | TMEM16A reconf inactive | HEK293 Ca mobil inactive | YFP-HEK293 quench inactive | ClC-1 inh inactive
CCOC(=O)c1cnc2ccc(OC)cc2c1Nc1ccc2c(c1)OCCO2	TMEM16A inh 100 | TMEM16A reconf inactive | HEK293 Ca mobil inactive | YFP-HEK293 quench inactive | ClC-1 inh inactive
COc1ccc(CN2CCc3c([nH]c4ccccc34)C2)cc1Br	TMEM16A inh 100 (no result: TLR4-MyD88 BLA) | TMEM16A reconf inactive | HEK293 Ca mobil inactive | YFP-HEK293 quench inactive | ClC-1 inh inactive
N#CC1=C(N)Oc2cc(O)c(C=Nc3ccccc3)cc2C1c1ccccc1 (configuration not stated)	none | TMEM16A reconf inactive | HEK293 Ca mobil inactive | YFP-HEK293 quench inactive | ClC-1 inh inactive
O=C(CN1C(=O)/C(=C/c2ccc(F)cc2)SC1=S)NC1CCS(=O)(=O)C1 (configuration not stated)	none (no result: TLR4-MyD88 BLA)
COc1ccc([N+](=O)[O-])c(OC)c1C(=O)NC(=O)Nc1c(F)c(F)c(F)c(F)c1F	none (no result: TLR4-MyD88 BLA)
CCCC(C)C(=O)Nc1cc(S(=O)(=O)N2CCCCC2)ccc1N1CCOCC1 (configuration not stated)	none (no result: TLR4-MyD88 BLA, TMEM16A inh)
COc1ccc(C(=O)C2CCN(CC(=O)Nc3ccccc3F)CC2)cc1	TMEM16A inh 25 (no result: TLR4-MyD88 BLA) | TMEM16A reconf inactive | HEK293 Ca mobil inactive | YFP-HEK293 quench inactive | ClC-1 inh inactive
Cc1cc(C)c(C#N)c(SCc2ccccc2)n1	TMEM16A inh 25 | TMEM16A reconf inactive | HEK293 Ca mobil inactive | YFP-HEK293 quench inactive | ClC-1 inh inactive
Cc1ccc(COC(=O)c2cc(S(=O)(=O)N3CCOCC3)ccc2C)cc1	none (no result: TLR4-MyD88 BLA, TMEM16A inh)
CCCCCCNc1cc2n(c(=O)n1)CCc1cc(OC)c(OC)cc1-2	none | TMEM16A reconf inactive | HEK293 Ca mobil inactive | YFP-HEK293 quench inactive | ClC-1 inh inactive
CCOc1cc(Br)c(C(=O)O)cc1OCC	none
Oc1c(Br)cc(Br)cc1C=Nc1cccc2ncccc12	none (no result: TLR4-MyD88 BLA) | TMEM16A reconf 17.5% | HEK293 Ca mobil inactive | YFP-HEK293 quench inactive | ClC-1 inh inactive
CSc1ccc(-c2nc(CSCC(=O)N3CCOCC3)c(C)o2)cc1	TMEM16A inh 25 | TMEM16A reconf 28% | HEK293 Ca mobil inactive | YFP-HEK293 quench inactive | ClC-1 inh inactive
Cc1cc(C)nc(NCC(O)CNc2ccccc2Cl)n1 (configuration not stated)	TMEM16A inh 25 | TMEM16A reconf 36% | HEK293 Ca mobil inactive | YFP-HEK293 quench inactive | ClC-1 inh inactive
CC1CCN(C(=O)c2[nH]cnc2C(=O)N[C@@H](CCCCNC(=O)OC(C)(C)C)C(=O)OC(C)(C)C)CC1	TMEM16A inh 100 (no result: TLR4-MyD88 BLA) | TMEM16A reconf inactive | HEK293 Ca mobil inactive | YFP-HEK293 quench inactive | ClC-1 inh inactive
CC1(C)CC(=O)C2=C(C1)NC(SCC(=O)Nc1ccccc1)=C(C#N)C21CCCCC1	none
Oc1ccc(Nc2nnc(-c3ccc(O)cc3)c3ccccc23)cc1	none
O=C(CSc1ccncc1)Nc1ccc2ccccc2c1	none
COC(=O)[C@H](CC(C)C)NC(=O)NC1CCCCC1C (some centres not stated)	TMEM16A inh 25 | TMEM16A reconf inactive | HEK293 Ca mobil inactive | YFP-HEK293 quench inactive | ClC-1 inh inactive
Cn1ncc2c(N3CCN(c4ccc(Cl)c(Cl)c4)CC3)ncnc21	TMEM16A inh 25 | TMEM16A reconf inactive | HEK293 Ca mobil inactive | YFP-HEK293 quench inactive | ClC-1 inh inactive
CCc1ccc(C(=O)Nc2ccc(OC)c(S(=O)(=O)N3CCOCC3)c2)cc1	TMEM16A inh 100 | TMEM16A reconf inactive | HEK293 Ca mobil inactive | YFP-HEK293 quench inactive | ClC-1 inh inactive
COc1ccc(OC)c(NC(=O)CSc2ccc3ccccc3c2)c1	TMEM16A inh 100 | TMEM16A reconf inactive | HEK293 Ca mobil inactive | YFP-HEK293 quench inactive | ClC-1 inh inactive
COCCCNC1=C(Cl)C(=O)c2ccccc2C1=O	none (no result: TLR4-MyD88 BLA)
CN1CCN(/C=N/c2c(C#N)cnn2Cc2ccccc2)CC1	TMEM16A inh 25 | TMEM16A reconf inactive | HEK293 Ca mobil inactive | YFP-HEK293 quench inactive | ClC-1 inh inactive

Assay outcomes from PubChem.
